Source: PubChem BioAssay AID1508600 (Functional Genomics Laboratory (NCATS/FGL), 2020)
The campaign covered roughly 53,000 sequences. About 3,700 (7%) were called active.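 Rule for the calls: active = gene knockdowns whose robust z-score for IL-1 alpha signal is at least 2 or at most -2, so actives lie on both sides; inactive = the rest.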 The entries come from a sample that favours actives as a whole.

Assay: Components of the Cytosolic LPS Sensing Pathway: Gene Identification via Genome-wide siRNA Screen;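 note: robust z of the log signal after scaling to non-targeting control siRNA wells of the plate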
Details: RAW264.7 macrophages, IL-1a HTRF, actives lie on both sides, screened at 100 nM (by protocol), cells primed 5 h with Pam3CSK4 first
Procedure, shortened: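 Using IL-1a HTRF as read-out, the screen measured release from RAW264.7 cells after 48h siRNA knockdown (100 nM), 5 h Pam3CSK4 priming and 24 h cytosolic LipidA. Values were expressed relative to negative-control wells as robust z-scores.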

Sequence | z-score
GGACAAAAGAUUCUUCAUCTT against Map1b | 2.93 (active)
GGAAGAGGAACAGUUAGCCTT against Zfp553 | -0.24 (inactive)
GCACAACAUACCCUGUGGUTT against Syn1 | -2.72 (active)
UACAUUAGUAGAAUGGAGGTT against Mageb3 | -0.598 (inactive)
GGAAAUUUCAGUCGUAGUATT against Mgat4c | 0.642 (inactive)
GGAGUAGUAGCUGAAUUUGTT against Abcc3 | 0.317 (inactive)
GGACUAGAAUAUCACAACGTT against Iqub | 0.905 (inactive)
GGAAAACGAGUCAAACUCATT against Lnx2 | 3.4 (active)
GCUUGGAAGACAUUGACCCTT against Brsk2 | -0.996 (inactive)
CUAUGUGGUCACAAUAGAGTT against Olfr1360 | 0.411 (inactive)
CCAGUUGUGCAAUCAACAATT against Fam98c | -0.367 (inactive)
GGUCGACUUAAGAUAAUAATT against Itgb6 | -0.294 (inactive)
GCAAUCACCAAAUCACUAGTT against Fstl1 | -0.123 (inactive)
GGUCCAUACAAGUGUUUGATT against Camk2b | -0.15 (inactive)
GGAUGGAUUACUGAAAGUUTT against Wdr35 | 0.715 (inactive)
GGGAUAGUGUAAGUUAGUUTT against Dppa4 | -0.0875 (inactive)
CCUGAUCAUGUUGAAGGAATT against Ktn1 | 0.256 (inactive)
GCUUGCACUGGACUCAACUTT against Pax4 | -2.76 (active)
GGAAAAUUGAUAGCAAGCUTT against Fbxw15 | 1.9 (inactive)
GGAAUAGAAGCACUGUGUGTT against Brs3 | -1.35 (inactive)
GGAAGGUAAAUGUCUGCUCTT against Selenok | 0.289 (inactive)
CCACUCCCAUAAGGGCUAUTT against Smo | -0.144 (inactive)

Sequence | z-score
GGUGUCUGAUGAUGAAUAUTT against Cnnm3 | 0.322 (inactive)
CGUGAUUGAAUCUCAGGAGTT against Spata24 | -2.14 (active)
GCCACUGUUUGAUCUGAAATT against Fhod1 | 0.943 (inactive)
GGCUCUGUUUAUCCUGGAGTT against Pcdha7 | -0.0385 (inactive)
GCUAGGAUUGUUCACAAACTT against Spdef | -0.707 (inactive)
GGUCCUGUUGAGAAUUUAATT against Zdhhc15 | 0.464 (inactive)
GGUGCUAAAGUCAAAAAACTT against Fras1 | 0.218 (inactive)
GGUGAUCCUCAUAUUGGCCTT against Npy2r | -0.521 (inactive)
GGCUGAGGCUGUGAAGAAGTT against Igfbp5 | -0.659 (inactive)
CCGUAUGAACGUGUGAUAATT against Rasef | 0.142 (inactive)
GGAACACAAUGGGACGAGUTT against Ccl11 | -1.12 (inactive)
GCCAGGAAACGACAAUAAATT against Slc5a11 | 0.731 (inactive)
GCAAAGAGGCCUAAUUGAATT against B2m | 1.16 (inactive)
GCACCUUCAACCAACAAGGTT against Dph3 | -0.311 (inactive)
GGUUCUGAAGAUGGAGGUUTT against Ttbk2 | 1.22 (inactive)
GCAGUCUUCCCUCAUCCUUTT against Cox8a | 1.74 (inactive)
GCUAGAGGAUGGCUGAGCUTT against Poll | -0.581 (inactive)
GGGCGAUGAAGAAGAGAAATT against Smad1 | -0.443 (inactive)
CCAACUGUUGGUGAUGAUGTT against Cpsf6 | -2.05 (active)
GCAGGGUACUGGCUAAAUATT against Cd40 | 2.93 (active)
GGAACUCAAAUUGAAAAGGTT against Manea | -0.135 (inactive)
GGACAUUAUUUCUAUAUGGTT against Eif4e2 | -1.2 (inactive)

Sequence | z-score
GGCAUUAGGAUACAUAACATT against Rpgrip1l | -0.743 (inactive)
GGUCACGGAGAAACUAAAGTT against Ppme1 | 0.703 (inactive)
GCACAACAUCACGGUGAACTT against Adcy5 | -0.672 (inactive)
GCUUACAUUAAAGGAUAUGTT against Rab5c | 2.17 (active)
GGAUAGACUUGAUUCUUGGTT against Emid1 | 0.491 (inactive)
GCUCCAUGAAUGUCCAACATT against Sphkap | -2.41 (active)
GGCAGAGAAUCAGCUCCUUTT against Il16 | 0.377 (inactive)
GGACGUGACAGACAUUAUUTT against Htr5b | -2.81 (active)
GGUGGUGACCUUGGAUGUUTT against Gstp3 | -0.00982 (inactive)
CCUAAUGGUUCAGGAUACGTT against Pcdhb5 | -0.641 (inactive)
GGAAGAACUUGACCCAGAGTT against Pex16 | 1.31 (inactive)
GGGAAACUCUGUCCAAUUGTT against Eif2d | 0.402 (inactive)
GGCAUGAGACAAGCUAGUCTT against Mrgpre | -0.463 (inactive)
GCUGAUUCCGUGUCCCAACTT against Gng2 | 3.42 (active)
GUGAACAACAUCCAAGCGATT against Dhrs7c | 0.183 (inactive)
CCUAAGGUCAAGAUAUAGCTT against Cep55 | 0.121 (inactive)
GCCCAAACUCAAGCAAGUCTT against Trpm3 | 2.37 (active)
GCUUAAGCAGUGAUAAUAATT against B230317F23Rik | -1.65 (inactive)
GGGUAGAAUGUGUGUGUCUTT against Abhd15 | -2.52 (active)
CGCGAGGUCUUCGAAAGAATT against Siva1 | -0.884 (inactive)
GUCCUCGUAGGAACAGCAUTT against Olfr1265 | -1.52 (inactive)
GGCUCUGUGCAGACAUUUCTT against Pop5 | -1.51 (inactive)

Sequence | z-score
GCAGUCAAUUCCCUUUUACTT against Ankmy1 | -0.876 (inactive)
GGACCAUUCUGAAGAGCAGTT against Il5ra | 0.867 (inactive)
CUAAAUGCCUCCUACCUUUTT against Krtap4-16 | 1.89 (inactive)
GGAUUUUCACCAACAGCCUTT against Gh | 0.046 (inactive)
CCUGUAGAUUCAAUUAGAGTT against Vkorc1l1 | -0.206 (inactive)
GCAACCUGUCCCUUCUUGATT against Olfr225 | 1.53 (inactive)
GGAACUUGUACAAAUAGGATT against Lpcat1 | 0.587 (inactive)
GGCAUCUAUACCAGUAAUATT against Mllt6 | -0.562 (inactive)
GUGAUGUGGCCAUGUCAAUTT against Olfr641 | -2.61 (active)
GGUUCUCAUCAUUUCAACUTT against Sh3bgrl | -1.61 (inactive)
GGCCUUCAUGGAUUAUACCTT against Serpinb9 | 2.09 (active)
GGCAAGUCUAAAAUACAUUTT against St6galnac4 | -0.439 (inactive)
GGGAAGGGAUCCUAUAUUUTT against Lsm12 | 0.158 (inactive)
GGUUGUGAAACGAUGCCCUTT against Trp63 | -0.512 (inactive)
GGAUGUUGAUUUUCAUGGUTT against Grpel2 | 1.13 (inactive)
CCACCUGACUUUUGGAAGATT against Coro1b | -1.8 (inactive)
GGAAGUCGAGUUGAAAUCGTT against Rida | 0.755 (inactive)
CCAUCUCUCCAAAGGGCUGTT against Olfr32 | 0.056 (inactive)
GCGAUGCUCCUAAUUCUUATT against Dusp21 | -1.18 (inactive)
GGAUAACCCUCAGAAGUCCTT against Was | 0.664 (inactive)
GGCUGAUUAGAAUACCUCCTT against Adra2b | 0.352 (inactive)
GGCAGUACUGUCCAGAUGATT against Gsdma2 | -2.12 (active)

Sequence | z-score
GGAAUACAUUCCUUUUAAGTT against Gpx3 | -1.27 (inactive)
GGAGCUGGAGAAGUUACUUTT against Amigo3 | 2.06 (active)
GGAUUUAGGCCUUAUCAUCTT against Atf3 | -2.12 (active)
GGCAGGACACCAUAUGGUUTT against Tedc1 | -2.16 (active)
GGACUUGAACAACUUACAATT against Plcb1 | 2.37 (active)
GGUGGAUAUUGAUAUCAAGTT against Fga | 3.31 (active)
GGAUCCCAGUUCUGGGUAATT against Dok1 | -0.0628 (inactive)
GGCCACAGAUCUUCUGGUGTT against Calml4 | 1.08 (inactive)
GGAAGAAGGUACAUUUCAGTT against Ankrd42 | 0.362 (inactive)
GGUACUGGAUCAAAGAAACTT against Gm11992 | -1.75 (inactive)
CCCACAAGUUUCAUCUGACTT against Aknaos | -0.164 (inactive)
GGGACUUUGGGCUAAAUAGTT against Tspan1 | -1.32 (inactive)
GGGAUUGAGGGAGAUUUUCTT against Tedc2 | -0.206 (inactive)
GCUGAUGUAAGUAUUCUAGTT against Pdcl | 0.1 (inactive)
CGGAUGUGGGCAUUCGUUATT against Fbxl7 | 0.421 (inactive)
GGUUCUUUGGCUCUGUAUGTT against Atp5c1 | -0.64 (inactive)
GCUCUAUAGUGACCAAUGUTT against Gcgr | -0.072 (inactive)
GGUGAACUUCUUUGGUGCATT against Hsd11b2 | 0.0519 (inactive)
GGACGUGUACAUUGUCAAGTT against Unc5a | 2.07 (active)
GGCACAAUUUCUUUGAAUCTT against Ophn1 | 0.885 (inactive)
